We go through 40 compounds from PubChem BioAssay (NCATS).

Inconclusive results are not listed. Values without a mark were called inactive. Calls come from the whole dose curve; as a rule, active = well fitted inhibition curve with a large enough effect; inconclusive = small, poorly fitted or top-dose-only effect; inactive = no such curve, though single readings can be large or run the other way.

In this experiment the target is Retinaldehyde dehydrogenase 3 (Homo sapiens) (UniProt P47895). Briefly: qHTS for Inhibitors of the Aldehyde Dehydrogenase Family (ALDH1A3) Primary screen (AID 2061315).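 Note: plate controls were DMSO vehicle for no effect and reference inhibitor for full effect.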 To be noted: ALDH inhibition qHTS; series mostly up to 56 µM; activity change, negative = inhibition: at the top concentration.
As to `CC[C@H](/C=C/[C@@H](C)[C@H]1CC[C@H]2[C@@H]3CC=C4C[C@@H](O)CC[C@]4(C)[C@H]3CC[C@]12C)C(C)C`, the activity change, negative = inhibition was 15.3% [at 5.59 µM].

Take `O=C1Cc2c([nH]c3ccc(Br)cc23)-c2ncccc2N1`: the “activity change, negative = inhibition” value was 15.6%.

`CN(C)Cc1ccc(-c2cnn3c(-c4cccc(NC(=O)c5cccc(C(F)(F)F)c5)c4)ccnc23)cc1`: the “activity change, negative = inhibition” value is -12.6%.

As for `C=CS(=O)(=O)NC1CCN(C(=O)CNc2cc(I)c(Cl)cc2OC)CC1`, the “activity change, negative = inhibition” value was 4.12%.

Take `O=C(c1ccccc1)c1ccc2nc(NC(=O)c3csc(C4CCN(c5ncnc6ccsc56)CC4)n3)[nH]c2c1`: the “activity change, negative = inhibition” value was 6.37%.

Turning to `CN(C)C(CCOc1cccc2ccccc12)c1ccccc1` (stereo not given), the “activity change, negative = inhibition” value is -2.84%.

For `CC(C)[C@@](C)(O)[C@@H]1CN(c2nc(-c3[nH]nc4ncccc34)c(F)cc2Cl)CCN1`, the “activity change, negative = inhibition” value is 10.8%.

Regarding `CC(C)n1cnc2c(Nc3cccc(Cl)c3)nc(NCCO)nc21`, the “activity change, negative = inhibition” value was 21.4%.

Consider `CCC(C)CNCC(=O)N1CCc2sccc2C1COc1cccc(C)c1` (stereo not given), for which the “activity change, negative = inhibition” value is 5.45%.

`CN(C)c1nc(NC2CCC(NC(=O)c3ccc(F)c(F)c3)CC2)nc2ccccc12` (stereo not given): the “activity change, negative = inhibition” value was 18.1%.

`CN(c1ccccc1CNc1nc(Nc2ccc3c(c2)CC(=O)N3)ncc1C(F)(F)F)S(C)(=O)=O`: the “activity change, negative = inhibition” value is -6.52%.

On to `CC(C)C1CCC(C(=O)N[C@@H](Cc2ccccc2)C(=O)O)CC1` (stereo not given in full), for which the “activity change, negative = inhibition” value was 3.55%.

With `CN(c1nccc(=O)[nH]1)C1CCN(c2nc3ccccc3n2Cc2ccc(F)cc2)CC1`, the “activity change, negative = inhibition” value was 8.87%.

Regarding `COc1cc2c(cc1-c1c(C)noc1C)ncc1[nH]c(=O)n(C(C)c3ccccn3)c12` (stereo not given), the “activity change, negative = inhibition” value is -0.715%.

For `NC(=O)c1nc(Nc2ccccc2)sc1NC(=O)C1CCCCC1`, the “activity change, negative = inhibition” value was 6.9%.

Regarding `O=C(Nc1ncc(SCCN2CCCC2)s1)C1(c2ccc(S(=O)(=O)C3CC3)cc2)CC1C1CCCCC1` (stereo not given), the “activity change, negative = inhibition” value is 0.75%.

Consider `COc1ccccc1OCCNCC(O)CCOc1cccc2[nH]c3ccccc3c12` (stereo not given), for which the “activity change, negative = inhibition” value was 11.1%.

In the case of `CC(C)(C)CC(C)(C)c1ccc(OCCOCC[N+](C)(C)Cc2ccccc2)cc1`, the “activity change, negative = inhibition” value is 2.64%.

Take `COc1ccc2nc(-c3cc(OC)c(OC)c(OC)c3)cc(C(=O)NCC(=O)Nc3ccc(C(C)=O)cc3)c2c1`: the “activity change, negative = inhibition” value is -7.12%.

With `C#CCNCc1cc2cc(OCc3ccccc3)ccc2[nH]1`, the “activity change, negative = inhibition” value was 8.38%.

Turning to `COc1ccc(C2=NC(c3ccc(Cl)cc3)C(c3ccc(Cl)cc3)N2C(=O)N2CCNC(=O)C2)c(OC(C)C)c1` (stereo not given), the “activity change, negative = inhibition” value is 6.44%.

Take `Cc1cn(-c2cc(NC(=O)c3ccc(C)c(Nc4nccc(-c5cnccn5)n4)c3)cc(C(F)(F)F)c2)cn1`: the “activity change, negative = inhibition” value is 3.57%.

Consider `COc1ccc(N(C(=O)Nc2c(C)cccc2C)c2cc(Nc3ccc(N4CCN(C)CC4)cc3)ncn2)c(OC)c1`, for which the “activity change, negative = inhibition” value is 7.25%.

For `CCOC(=O)Nc1nc2ccccc2[nH]1`, the “activity change, negative = inhibition” value was 7.25%.

Regarding `CCCSc1nc(N[C@@H]2C[C@H]2c2ccc(F)c(F)c2)c2nnn([C@@H]3C[C@H](OCCO)[C@@H](O)[C@H]3O)c2n1`, the “activity change, negative = inhibition” value is -3.2%.

Regarding `CCc1ccccc1OC[C@@H](O)CN[C@H]1CCCc2ccccc21`, the “activity change, negative = inhibition” value was 8.86%.

As to `Fc1ccc(-n2cc(CCCCN3CCC4(CC3)OCc3ccccc34)c3ccccc32)cc1`, the “activity change, negative = inhibition” value is 1.75%.

For the compound `CCN(Cc1ccccc1)C(=O)Cn1c(=O)n(C)c2cnc(-c3ccccc3)nc21`, the “activity change, negative = inhibition” value was 1.57%.

As for `Cc1nc(Nc2cnn(C3CCNCC3)c2)nc2c1N(C)C(=O)c1cc3ccccc3cc1N2C`, the “activity change, negative = inhibition” value is 3.04%.

On to `O=C(NC1Cc2ccccc2N(C[C@@H](O)CO)C1=O)c1cc2cc(Cl)sc2[nH]1` (stereo not given in full), for which the “activity change, negative = inhibition” value is 16.9%.

`C=CC(=O)Nc1cccc(CN2C(=O)N(c3c(Cl)c(OC)cc(OC)c3Cl)Cc3cnc(NCCCCN(CC)CC)nc32)c1`: the “activity change, negative = inhibition” value is 4.54%.

Take `CC(=O)OC1C(=O)C2(C)C(O)CC3OCC3(OC(C)=O)C2C(OC(=O)c2ccccc2)C2(O)CC(OC(=O)C(O)C(NC(=O)c3ccccc3)c3ccccc3)C(C)=C1C2(C)C` (stereo not given): the “activity change, negative = inhibition” value is -0.19%.

As to `COc1ccc2cc1Oc1ccc(cc1)C[C@H]1c3c(cc4c(c3Oc3cc5c(cc3OC)CCN(C)[C@@H]5C2)OCO4)CCN1C`, the “activity change, negative = inhibition” value is -9.43%.

As for `CCc1cc2c(cc1CC)CC(NCC(O)c1ccc(O)c3[nH]c(=O)ccc13)C2` (stereo not given), the “activity change, negative = inhibition” value was 9.16%.

In the case of `Cc1ccc(C(=O)N(CCCN)C(c2nc3cc(Cl)ccc3c(=O)n2Cc2ccccc2)C(C)C)cc1` (stereo not given), the “activity change, negative = inhibition” value was 6.1%.

On to `C=C[C@H]1CN2CC[C@H]1C[C@H]2[C@H](O)c1ccnc2ccc(OC)cc12`, for which the “activity change, negative = inhibition” value is 9.27%.

As for `CCC[C@H]1C[C@H](C(=O)N[C@@H]([C@@H]2O[C@@H](SC)[C@@H](O)[C@@H](O)[C@@H]2O)[C@H](C)Cl)N(C)C1`, the “activity change, negative = inhibition” value is -12%.

As to `CC(C)c1nc(CN(C)C(=O)N[C@H](C(=O)N[C@@H](Cc2ccccc2)C[C@H](O)[C@H](Cc2ccccc2)NC(=O)OCc2cncs2)C(C)C)cs1`, the “activity change, negative = inhibition” value is 12.7%.

For the compound `OC(CNCCc1c[nH]c2ccccc12)Cn1c2ccccc2c2ccccc21` (stereo not given), the “activity change, negative = inhibition” value was 5.99%.

For `CNC1CN(c2ccc3c(=O)c(C(=O)O)cn(-c4nccs4)c3n2)CC1OC` (stereo not given), the activity change, negative = inhibition was -3.75% [at 11.2 µM].
